# Assay outcomes as filed in PubChem BioAssay.
# DAX1 inh-1: inhibitors of DAX1 repression of SF-1 activated StAR promoter. inhibition, % at 6.8 µM. AID 652010. HEK293T StAR-luciferase reporter, SF-1/DAX-1 repression relief. 370,000 compounds, 1.1% hits;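 active means inhibition above the mean over all tested compounds plus 3 SD, cut at about 3.6% in these data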;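 further: 0% = DAX-1 cells with DMSO and 100% = cells lacking DAX-1 with DMSO; higher inhibition means more luminescence from relief of DAX-1 repression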
# ssDAF-12 act: activates DAF-12 receptor from parasite S. stercoralis | HEK293 ssDAF-12/GRIP1 lit1-tk-luc reporter, luminescence; % of 3 µM dafachronic acid response | activation, % at 6.8 µM | 370,000 compounds, 1% hits | AID 652126;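 active means activation above the mean over all tested compounds plus 3 SD, cut at about 0.9% in these data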;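 further: 0% = DMSO-only wells and 100% = 3 µM delta7-dafachronic acid wells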
# DAX1 inh-2: inhibits human nuclear receptor DAX1; P51843; HEK293 Gal4-DAX1 luciferase reporter, luminescence; inhibition, % at 6.75 µM; 340,000 compounds, 0.99% hits; AID 504766;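 active means inhibition above the mean over all tested compounds plus 3 SD, cut at about 4.2% in these data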;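 further: 0% = DAX1-transfected cells with DMSO and 100% = empty-vector control cells with DMSO; inhibition shows as a rise in luminescence from relieved DAX1 repression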
# hgDAF12 agonist: agonists of H. glycines DAF-12 nuclear receptor | HEK293 GAL4-hgDAF12 UAS-luciferase reporter, agonist luminescence; normalized to butyrate control | activation, % at 6.8 µM | 370,000 compounds, 1.8% hits | AID 687014;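 active means activation above a cutoff set at the mean of all screened compounds plus 3 SD, cut at about 10% in these data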;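 further: 0% = DMSO wells and 100% = sodium butyrate wells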
# hcDAF-12 act: activators of H. contortus DAF-12 nuclear receptor. HEK293 hcDAF-12 lit1-tk-luc reporter, luminescence; 0% DMSO, 100% Δ7-dafachronic acid. activation, % at 6.8 µM. 370,000 compounds, 1.4% hits;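 active means activation above the mean of all tested compounds plus 3 SD, cut at about 5.5% in these data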;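 further: 100% = response to 3 µM Δ7-dafachronic acid high control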
# DAX1 conf: confirmation of human DAX1 (NR0B1) inhibitors | inhibition, % at 6.8 µM | 2,400 compounds, 87% hits | HEK293T StAR-promoter luciferase reporter, SF-1/DAX-1 repression | shares compounds with DAX1 inh-1;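 active means inhibition above the average of every tested compound plus 3 SD, cut at about 3.8% in these data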;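 further: 0% = DAX-1 cells with DMSO and 100% = no DAX-1 control cells with DMSO; active compounds raise luminescence by relieving repression of the StAR reporter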
# Target sequence (P51843 whole entry, looked up): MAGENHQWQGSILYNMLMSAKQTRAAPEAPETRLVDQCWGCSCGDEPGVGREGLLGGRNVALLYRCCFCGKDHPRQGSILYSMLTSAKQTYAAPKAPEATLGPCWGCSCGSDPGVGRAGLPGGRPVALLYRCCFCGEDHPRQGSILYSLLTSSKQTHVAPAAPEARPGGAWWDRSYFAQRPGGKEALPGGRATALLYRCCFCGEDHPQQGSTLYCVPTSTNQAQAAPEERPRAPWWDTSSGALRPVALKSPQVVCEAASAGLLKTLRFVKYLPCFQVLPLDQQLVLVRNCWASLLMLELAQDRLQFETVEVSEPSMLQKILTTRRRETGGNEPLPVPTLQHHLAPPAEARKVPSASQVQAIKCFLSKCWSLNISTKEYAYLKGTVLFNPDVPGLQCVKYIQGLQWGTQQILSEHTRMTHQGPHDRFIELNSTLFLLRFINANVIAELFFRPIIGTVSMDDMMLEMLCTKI
# SF1 mutant ctr: counter-screen for DAX1 inhibitors: nonselective inhibitors with SF-1 AF2 mutant. 2,400 compounds, 78% hits. inhibition, % at 6.8 µM. shares compounds with DAX1 inh-1. HEK293 StAR-luciferase, luminescence;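 active means inhibition above the mean of all tested compounds plus 3 SD, cut at about 3% in these data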;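 further: 0% = DAX-1 transfected cells with DMSO and 100% = cells without DAX-1 with DMSO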
# LXRb hcDAF ctr: activates human LXR-beta, counter-screen for hcDAF-12 agonists; HEK293 Gal4-LXR tk-luc reporter, luminescence, 24 h; normalized: DMSO 0%, positive control 100%; shares compounds with hcDAF-12 act; 3,400 tested, under 10 active; activation, % at 6.8 µM;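 active means mean percent activation of the reporter above a cutoff set as the average over tested compounds plus their standard deviation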
# hcDAF12 ag: confirmation of H. contortus DAF-12 agonists; shares compounds with hcDAF-12 act; HEK293 hcDAF-12 lit1-tk-luc reporter, luminescence; % of Δ7-dafachronic acid response; activation, % at 6.8 µM; 3,400 compounds, 61% hits;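 active means mean activation across triplicate tests above the threshold derived from the earlier primary screen, cut at about 5.5% in these data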;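 further: 0% = DMSO only wells and 100% = 3 µM Δ7-dafachronic acid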
# hgDAF12 conf: hgDAF-12 agonism, confirmation assay; shares compounds with hgDAF12 agonist; activation, % at 6.8 µM; 3,300 compounds, 80% hits; HEK293 GAL4-hgDAF12 luciferase reporter, agonist mode; percent of butyrate response;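 active means mean activation over triplicate wells above the hit cutoff derived from the earlier primary screen, cut at about 11% in these data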;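 further: 0% = DMSO low control and 100% = 2 mM sodium butyrate high control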
# LXR ag 2: LXR-beta agonism as DAF-12 counter-screen; shares compounds with hgDAF12 agonist; HEK293 Gal4-LXR luciferase reporter, 24 h; activation, % at 6.8 µM; 3,300 tested, under 10 active; AID 743051;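 active means mean activation of the triplicate above a set limit carried over from the primary screen, none filed active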
# * = called active by the depositor; x = not tested or not shown. The list is not random: actives were taken first. Their share in the collection is about 4.1%.
SMILES,DAX1 inh-1,ssDAF-12 act,DAX1 inh-2,hgDAF12 agonist,hcDAF-12 act,DAX1 conf,SF1 mutant ctr,hgDAF12 conf,LXR ag 2,others
O=C(NCCOc1ccccc1)c1ccccc1NC(=O)C1CCCO1 (configuration not stated),5.6*,0.9,1.2,10.9*,9.0*,8.3*,7.3*,x,x,LXRb hcDAF ctr=1.1;hcDAF12 ag=10.4*
Cc1ccn2c(Cc3ccccc3)c(-c3ccc(F)cc3)nc2c1,5.9*,0.4,1.7,16.0*,0.1,2.7,1.5,11.4*,0.3,
CCOC(=O)c1c(C)oc2ccc(O)c(CN3CCCCC3)c12,-0.1,-1.9,1.7,0.0,0.1,x,x,x,x,
CCc1ccc(C2CC(c3ccco3)=NN2S(C)(=O)=O)cc1 (configuration not stated),3.4,1.3*,2.2,17.9*,9.2*,x,x,18.0*,1.0,LXRb hcDAF ctr=1.3;hcDAF12 ag=8.9*
CCOC(=O)[C@]12CCCC=C1N(Cc1ccc(OC)cc1)C(=O)[C@@H]2CC(=O)NCc1cccc(C(F)(F)F)c1,-2.1,-1.2,x,0.3,-2.9,x,x,x,x,
CCOC(=O)c1cc2nc(-c3ccccc3)cc(C)n2n1,-0.1,-1.2,0.0,-0.8,0.7,x,x,x,x,
CSCc1ccc(C(=O)Nc2ccc(C(N)=O)cc2)cc1,5.3*,-0.1,2.9,13.3*,4.4,9.6*,5.0*,13.1*,0.7,
CC(C)(C)c1ccc2cc(F)cc(F)c2n1,0.3,-1.2,x,-2.5,0.7,x,x,x,x,
CCc1ccc(NC(=O)c2onc(C)c2Cl)cc1,7.7*,2.2*,4.5*,28.6*,17.0*,13.2*,11.0*,22.4*,0.8,LXRb hcDAF ctr=2.0;hcDAF12 ag=18.0*
O/N=C/c1ccc2ccccc2n1,1.1,-1.0,0.7,8.9,2.0,x,x,x,x,
Cc1cccc(-c2cnn(-c3ccccc3)c2N)c1,0.7,-0.8,2.2,6.0,3.5,x,x,x,x,
O=C(Nc1ccc(F)cc1)c1nc[nH]c1C(=O)Nc1ccccc1[N+](=O)[O-],0.4,-1.3,-0.5,6.2,-1.1,x,x,x,x,
CCCc1ccc(OCc2ccc(C(=O)N/N=C/c3cccnc3)o2)cc1,5.9*,-0.6,-0.1,14.2*,4.1,6.9*,4.3*,16.6*,0.8,
Cc1ccc(C(=O)N(C)[C@H]2C[C@H]3c4[nH]c5c(-c6ccccc6)cccc5c4CCN3C(=O)[C@H]2[C@H](C)O)cc1,-0.3,-0.9,x,2.9,0.7,x,x,x,x,
COc1ccc(Cc2nc3ccccc3n2C)cc1,0.0,-1.0,-0.2,2.0,0.8,x,x,x,x,
Cc1ccc(-c2cnc3c(Cl)c(C)nn3c2)cc1,6.6*,0.6,3.2,24.5*,5.1,-0.5,-4.5,18.4*,1.0,
Cc1nn(-c2ccccc2)c(Cl)c1/C=N/Nc1nc2ccccc2[nH]1,4.8*,1.4*,1.6,23.8*,9.5*,18.0*,6.3*,21.9*,1.0,LXRb hcDAF ctr=1.8;hcDAF12 ag=7.8*
CCOC(=O)c1c(NC(=O)CN2CCN(c3ccc(Cl)cc3)CC2)sc(C)c1C,-0.6,-1.1,-0.3,2.3,-0.5,x,x,x,x,
C=C(C)C(=O)Nc1ccc2nn(-c3ccccc3O)nc2c1,7.9*,1.6*,2.2,20.4*,8.0*,13.4*,7.7*,20.3*,1.0,LXRb hcDAF ctr=2.0;hcDAF12 ag=10.1*
